# Laboratory results as given in publication PMC7862700, “An all-to-all approach to the identification of sequence-specific readers for epigenetic DNA modifications on cytosine”.
# What was measured:
# Assay in all cases: DAPPL (digital affinity profiling via proximity ligation, sequencing); 10 mM Tris-HCl pH 7.5, 50 mM NaCl, 1 mM DTT, 4% glycerol, room temperature, 30 min; GST-TFs on glutathione beads, 16-mer random dsDNA library, 0.1% formaldehyde crosslink after washing; high values mean tight binding
# FLI1 = biological target: T1, FLI1 (Homo sapiens, UniProt Q01543 1-452); details: protein: recombinant; tags: N-terminal GST; dsDNA, one strand shown
# T1 sequence: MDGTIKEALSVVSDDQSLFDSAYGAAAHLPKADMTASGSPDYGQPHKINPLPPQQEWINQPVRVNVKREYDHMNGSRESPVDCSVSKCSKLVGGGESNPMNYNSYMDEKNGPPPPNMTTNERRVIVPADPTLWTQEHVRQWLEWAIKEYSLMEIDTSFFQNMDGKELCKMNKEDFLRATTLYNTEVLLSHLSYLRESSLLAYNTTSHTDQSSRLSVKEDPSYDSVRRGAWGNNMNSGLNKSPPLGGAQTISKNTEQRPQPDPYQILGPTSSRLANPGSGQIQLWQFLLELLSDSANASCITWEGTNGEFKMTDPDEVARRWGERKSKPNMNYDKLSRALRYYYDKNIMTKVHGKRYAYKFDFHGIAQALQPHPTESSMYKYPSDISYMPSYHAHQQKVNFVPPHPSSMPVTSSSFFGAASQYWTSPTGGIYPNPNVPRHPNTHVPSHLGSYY
# Summary of the method: (§1)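 GST fusions of human transcription factors were expressed in yeast and captured with glutathione beads. Once given DNA barcodes and pooled alongside a tag-only sample, they were incubated for 30 min at room temperature with 200 nmole of a random double-stranded 16-mer DNA library in Tris/NaCl/DTT/glycerol buffer, then washed, crosslinked (0.1% formaldehyde), proximity-ligated, PCR-amplified and sequenced on an Illumina NextSeq500. The binding signal of each hexamer is its read frequency for a factor divided by its frequency for the tag-only sample.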
# ELK1 = biological target: T2, ELK1 (Homo sapiens, UniProt P19419 1-428); details: protein: recombinant; tags: N-terminal GST; dsDNA, one strand shown
# T2 sequence: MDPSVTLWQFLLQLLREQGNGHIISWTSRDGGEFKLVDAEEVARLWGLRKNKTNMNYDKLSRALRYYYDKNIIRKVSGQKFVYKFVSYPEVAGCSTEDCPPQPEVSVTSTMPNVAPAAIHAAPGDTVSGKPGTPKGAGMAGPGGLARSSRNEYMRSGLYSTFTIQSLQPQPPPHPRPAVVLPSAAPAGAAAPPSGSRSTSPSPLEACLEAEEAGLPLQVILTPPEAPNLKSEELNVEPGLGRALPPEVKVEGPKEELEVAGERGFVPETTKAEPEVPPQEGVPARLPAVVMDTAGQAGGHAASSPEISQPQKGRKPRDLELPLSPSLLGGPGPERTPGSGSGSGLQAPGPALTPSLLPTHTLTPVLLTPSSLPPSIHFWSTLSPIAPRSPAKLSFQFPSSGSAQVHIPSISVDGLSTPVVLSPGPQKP
# Summary of the method: as §1
# GABPA = biological target: T3, GABPA (Homo sapiens, UniProt Q06546 1-454); details: protein: recombinant; tags: N-terminal GST; dsDNA, one strand shown
# T3 sequence: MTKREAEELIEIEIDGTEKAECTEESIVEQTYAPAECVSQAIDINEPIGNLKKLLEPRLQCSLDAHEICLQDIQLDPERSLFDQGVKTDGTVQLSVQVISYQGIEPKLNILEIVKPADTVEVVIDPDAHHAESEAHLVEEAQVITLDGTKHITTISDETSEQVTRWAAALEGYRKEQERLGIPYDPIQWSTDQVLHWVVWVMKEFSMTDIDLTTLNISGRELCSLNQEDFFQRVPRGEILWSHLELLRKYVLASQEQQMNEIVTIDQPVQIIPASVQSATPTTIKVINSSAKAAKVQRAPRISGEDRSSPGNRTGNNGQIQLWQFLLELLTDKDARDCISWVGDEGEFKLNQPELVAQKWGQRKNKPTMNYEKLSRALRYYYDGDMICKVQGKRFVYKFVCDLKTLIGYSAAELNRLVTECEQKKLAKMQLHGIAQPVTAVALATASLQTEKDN
# Summary of the method: as §1
# ERG = biological target: T4, ERG (Homo sapiens, UniProt P11308 1-479); details: protein: recombinant; tags: N-terminal GST; dsDNA, one strand shown
# T4 sequence: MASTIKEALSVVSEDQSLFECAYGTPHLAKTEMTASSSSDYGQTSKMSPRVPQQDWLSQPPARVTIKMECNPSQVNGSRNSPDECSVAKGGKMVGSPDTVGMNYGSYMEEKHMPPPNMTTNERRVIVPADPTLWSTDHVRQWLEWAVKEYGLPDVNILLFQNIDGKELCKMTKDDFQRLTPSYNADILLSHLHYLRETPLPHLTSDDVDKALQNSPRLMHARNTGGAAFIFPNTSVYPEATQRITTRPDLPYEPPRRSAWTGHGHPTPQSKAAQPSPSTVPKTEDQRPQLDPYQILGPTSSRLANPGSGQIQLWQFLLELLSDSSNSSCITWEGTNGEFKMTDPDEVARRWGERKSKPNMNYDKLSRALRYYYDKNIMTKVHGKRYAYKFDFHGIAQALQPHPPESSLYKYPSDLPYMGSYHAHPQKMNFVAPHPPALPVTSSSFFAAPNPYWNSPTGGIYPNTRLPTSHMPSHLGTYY
# Summary of the method: as §1
# ELF1 = ELF1 (Homo sapiens, UniProt P32519 1-619); details: protein: recombinant; tags: N-terminal GST; dsDNA, one strand shown
# Summary of the method: as §1
# EHF = biological target: T5, EHF (Homo sapiens, UniProt Q9NZC4 1-300); details: protein: recombinant; tags: N-terminal GST; dsDNA, one strand shown
# T5 sequence: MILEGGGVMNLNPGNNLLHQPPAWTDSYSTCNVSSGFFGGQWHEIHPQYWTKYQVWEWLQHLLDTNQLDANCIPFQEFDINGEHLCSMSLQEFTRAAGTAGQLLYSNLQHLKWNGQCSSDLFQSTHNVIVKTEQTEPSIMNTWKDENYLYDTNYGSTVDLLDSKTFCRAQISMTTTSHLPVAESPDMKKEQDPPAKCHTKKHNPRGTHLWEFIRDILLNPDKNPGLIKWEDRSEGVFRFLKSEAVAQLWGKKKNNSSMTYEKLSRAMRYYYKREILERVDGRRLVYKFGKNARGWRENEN
# Summary of the method: as §1
# SPI1 = SPI1 (Homo sapiens, UniProt P17947 1-270); details: protein: recombinant; tags: N-terminal GST; dsDNA, one strand shown
# Summary of the method: as §1
# SPIB = SPIB (Homo sapiens, UniProt Q01892 1-262); details: protein: recombinant; tags: N-terminal GST; dsDNA, one strand shown
# Summary of the method: as §1
# ELK3 = biological target: T6, ELK3 (Homo sapiens, UniProt P41970 1-407); details: protein: recombinant; tags: N-terminal GST; dsDNA, one strand shown
# T6 sequence: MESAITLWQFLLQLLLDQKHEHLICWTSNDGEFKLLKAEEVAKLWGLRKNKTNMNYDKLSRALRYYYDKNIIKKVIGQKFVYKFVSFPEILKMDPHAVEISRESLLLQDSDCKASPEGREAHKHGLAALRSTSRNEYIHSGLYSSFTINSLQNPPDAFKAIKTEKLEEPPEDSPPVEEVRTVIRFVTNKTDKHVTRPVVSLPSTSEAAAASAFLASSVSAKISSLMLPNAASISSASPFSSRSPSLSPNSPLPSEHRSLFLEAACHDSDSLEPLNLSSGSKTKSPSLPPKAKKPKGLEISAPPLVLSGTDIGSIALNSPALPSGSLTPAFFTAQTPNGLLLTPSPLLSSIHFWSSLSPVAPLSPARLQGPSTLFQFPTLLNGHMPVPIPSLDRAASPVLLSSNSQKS
# Summary of the method: as §1
# FEV = biological target: T7, FEV (Homo sapiens, UniProt Q99581 1-238); details: protein: recombinant; tags: N-terminal GST; dsDNA, one strand shown
# T7 sequence: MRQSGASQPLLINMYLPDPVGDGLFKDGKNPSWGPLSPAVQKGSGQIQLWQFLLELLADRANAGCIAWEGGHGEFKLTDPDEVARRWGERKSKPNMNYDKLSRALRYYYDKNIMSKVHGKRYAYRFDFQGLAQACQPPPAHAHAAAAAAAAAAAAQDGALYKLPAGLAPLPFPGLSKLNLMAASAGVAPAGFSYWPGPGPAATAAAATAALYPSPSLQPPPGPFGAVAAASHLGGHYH
# Summary of the method: as §1
# ETV5 = ETV5 (Homo sapiens, UniProt P41161 1-510); details: protein: recombinant; tags: N-terminal GST; dsDNA, one strand shown
# Summary of the method: as §1
# HSF1 = HSF1 (Homo sapiens, UniProt Q00613 1-529); details: protein: recombinant; tags: N-terminal GST; chain copies: 3; dsDNA, one strand shown
# Summary of the method: as §1
# SPIC = biological target: T8, SPIC (Homo sapiens, UniProt Q8N5J4 1-248); details: protein: recombinant; tags: N-terminal GST; dsDNA, one strand shown
# T8 sequence: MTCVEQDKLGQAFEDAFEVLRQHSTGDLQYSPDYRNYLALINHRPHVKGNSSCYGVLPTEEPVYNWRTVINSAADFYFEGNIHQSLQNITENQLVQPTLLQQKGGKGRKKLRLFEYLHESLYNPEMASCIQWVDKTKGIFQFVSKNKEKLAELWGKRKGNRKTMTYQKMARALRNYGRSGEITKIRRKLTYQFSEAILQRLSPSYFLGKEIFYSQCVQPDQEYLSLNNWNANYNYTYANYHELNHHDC
# Summary of the method: as §1
# ELF4 = ELF4 (Homo sapiens, UniProt Q99607 1-663); details: protein: recombinant; tags: N-terminal GST; dsDNA, one strand shown
# Summary of the method: as §1
# ELK4 = biological target: T9, ELK4 (Homo sapiens, UniProt P28324-2 1-405); details: protein: recombinant; tags: N-terminal GST; dsDNA, one strand shown
# T9 sequence: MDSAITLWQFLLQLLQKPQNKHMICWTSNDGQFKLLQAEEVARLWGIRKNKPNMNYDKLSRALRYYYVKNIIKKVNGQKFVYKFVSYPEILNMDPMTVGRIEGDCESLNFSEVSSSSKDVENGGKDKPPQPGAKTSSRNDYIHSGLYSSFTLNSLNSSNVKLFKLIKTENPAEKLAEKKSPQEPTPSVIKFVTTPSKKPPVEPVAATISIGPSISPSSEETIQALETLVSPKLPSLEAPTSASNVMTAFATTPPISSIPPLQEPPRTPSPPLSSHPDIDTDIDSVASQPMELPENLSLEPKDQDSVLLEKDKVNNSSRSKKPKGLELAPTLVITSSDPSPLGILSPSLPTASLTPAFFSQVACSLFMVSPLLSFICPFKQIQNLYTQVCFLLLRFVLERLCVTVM
# Summary of the method: as §1
# ETV2 = biological target: T10, ETV2 (Homo sapiens, UniProt O00321 1-342); details: protein: recombinant; tags: N-terminal GST; dsDNA, one strand shown
# T10 sequence: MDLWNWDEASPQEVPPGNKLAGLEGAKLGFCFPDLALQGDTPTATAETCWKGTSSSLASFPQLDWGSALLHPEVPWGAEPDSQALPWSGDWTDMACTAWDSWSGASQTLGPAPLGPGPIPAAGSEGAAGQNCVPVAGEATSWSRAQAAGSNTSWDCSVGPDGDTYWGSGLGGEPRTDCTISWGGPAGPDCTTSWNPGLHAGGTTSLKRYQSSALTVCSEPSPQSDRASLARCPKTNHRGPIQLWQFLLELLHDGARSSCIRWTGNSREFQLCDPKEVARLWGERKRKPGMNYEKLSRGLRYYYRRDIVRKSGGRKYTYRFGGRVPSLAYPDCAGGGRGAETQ
# Summary of the method: as §1
# ELF3 = biological target: T11, ELF3 (Homo sapiens, UniProt P78545 1-371); details: protein: recombinant; tags: N-terminal GST; dsDNA, one strand shown
# T11 sequence: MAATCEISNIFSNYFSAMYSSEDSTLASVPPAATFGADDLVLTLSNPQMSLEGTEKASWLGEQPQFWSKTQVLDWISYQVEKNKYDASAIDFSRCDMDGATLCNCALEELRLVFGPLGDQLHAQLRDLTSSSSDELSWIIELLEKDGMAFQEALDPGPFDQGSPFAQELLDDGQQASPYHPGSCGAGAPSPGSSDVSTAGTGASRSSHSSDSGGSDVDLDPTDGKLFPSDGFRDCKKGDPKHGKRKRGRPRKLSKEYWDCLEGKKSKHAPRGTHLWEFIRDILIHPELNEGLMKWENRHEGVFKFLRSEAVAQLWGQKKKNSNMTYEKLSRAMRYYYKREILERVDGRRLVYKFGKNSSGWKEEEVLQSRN
# Summary of the method: as §1
# CRX = CRX (Homo sapiens, UniProt O43186 1-299); details: protein: recombinant; tags: N-terminal GST; dsDNA, one strand shown
# Summary of the method: as §1
# ETV1 = ETV1 (Homo sapiens, UniProt P50549 1-477); details: protein: recombinant; tags: N-terminal GST; dsDNA, one strand shown
# Summary of the method: as §1
# SPIB, sequence (Q01892 whole entry): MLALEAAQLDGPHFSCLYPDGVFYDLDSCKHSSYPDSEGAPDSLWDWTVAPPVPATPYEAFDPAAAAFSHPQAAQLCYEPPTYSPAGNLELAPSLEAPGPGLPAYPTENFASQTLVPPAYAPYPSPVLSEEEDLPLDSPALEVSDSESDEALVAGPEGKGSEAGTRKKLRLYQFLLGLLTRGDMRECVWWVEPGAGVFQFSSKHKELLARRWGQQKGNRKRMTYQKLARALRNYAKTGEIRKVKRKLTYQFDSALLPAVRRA
# ELF1, sequence (P32519 whole entry): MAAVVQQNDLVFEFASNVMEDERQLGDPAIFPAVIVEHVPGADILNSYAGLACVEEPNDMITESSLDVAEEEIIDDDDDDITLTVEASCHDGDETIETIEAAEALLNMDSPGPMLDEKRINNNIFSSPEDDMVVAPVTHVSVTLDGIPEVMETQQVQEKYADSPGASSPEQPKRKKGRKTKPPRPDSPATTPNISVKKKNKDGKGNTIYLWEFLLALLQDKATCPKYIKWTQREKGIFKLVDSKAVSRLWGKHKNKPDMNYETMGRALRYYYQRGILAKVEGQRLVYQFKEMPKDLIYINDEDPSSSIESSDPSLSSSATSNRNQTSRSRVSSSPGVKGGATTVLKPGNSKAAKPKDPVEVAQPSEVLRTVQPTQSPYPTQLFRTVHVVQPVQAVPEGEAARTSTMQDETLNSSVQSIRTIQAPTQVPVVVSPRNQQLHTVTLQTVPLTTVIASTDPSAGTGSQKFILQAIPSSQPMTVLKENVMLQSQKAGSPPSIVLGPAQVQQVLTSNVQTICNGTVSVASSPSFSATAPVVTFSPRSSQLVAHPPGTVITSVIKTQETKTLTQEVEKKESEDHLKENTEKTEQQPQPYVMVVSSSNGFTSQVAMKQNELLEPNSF
# ETV5, sequence (P41161 whole entry): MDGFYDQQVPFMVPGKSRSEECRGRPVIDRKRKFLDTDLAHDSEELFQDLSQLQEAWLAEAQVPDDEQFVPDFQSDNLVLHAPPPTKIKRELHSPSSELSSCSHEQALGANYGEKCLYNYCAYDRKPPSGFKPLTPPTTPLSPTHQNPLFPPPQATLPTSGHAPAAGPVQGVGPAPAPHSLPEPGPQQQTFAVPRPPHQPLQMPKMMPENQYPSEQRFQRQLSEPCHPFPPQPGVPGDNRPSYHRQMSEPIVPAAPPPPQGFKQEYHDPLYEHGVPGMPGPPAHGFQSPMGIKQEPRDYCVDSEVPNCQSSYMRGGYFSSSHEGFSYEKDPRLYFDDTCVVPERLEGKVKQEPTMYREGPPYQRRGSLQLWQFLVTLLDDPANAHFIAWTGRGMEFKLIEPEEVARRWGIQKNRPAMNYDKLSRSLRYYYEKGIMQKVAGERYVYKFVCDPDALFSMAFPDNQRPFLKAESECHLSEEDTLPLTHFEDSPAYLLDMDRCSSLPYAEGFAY
# HSF1, sequence (Q00613 whole entry): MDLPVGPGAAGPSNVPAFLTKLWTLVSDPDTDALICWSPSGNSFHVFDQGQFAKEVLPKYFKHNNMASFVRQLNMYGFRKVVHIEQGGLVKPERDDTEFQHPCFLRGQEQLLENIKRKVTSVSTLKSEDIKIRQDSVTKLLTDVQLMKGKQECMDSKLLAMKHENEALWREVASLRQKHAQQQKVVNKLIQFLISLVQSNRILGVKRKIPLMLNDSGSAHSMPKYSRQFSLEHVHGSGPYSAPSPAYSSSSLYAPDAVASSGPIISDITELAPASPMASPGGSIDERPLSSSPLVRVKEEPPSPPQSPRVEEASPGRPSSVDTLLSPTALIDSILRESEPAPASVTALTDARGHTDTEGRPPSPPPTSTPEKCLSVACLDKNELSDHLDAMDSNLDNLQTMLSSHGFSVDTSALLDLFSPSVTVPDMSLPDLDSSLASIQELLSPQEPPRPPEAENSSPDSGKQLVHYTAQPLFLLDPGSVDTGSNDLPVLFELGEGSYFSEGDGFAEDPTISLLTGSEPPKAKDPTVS
# ETV1, sequence (P50549 whole entry): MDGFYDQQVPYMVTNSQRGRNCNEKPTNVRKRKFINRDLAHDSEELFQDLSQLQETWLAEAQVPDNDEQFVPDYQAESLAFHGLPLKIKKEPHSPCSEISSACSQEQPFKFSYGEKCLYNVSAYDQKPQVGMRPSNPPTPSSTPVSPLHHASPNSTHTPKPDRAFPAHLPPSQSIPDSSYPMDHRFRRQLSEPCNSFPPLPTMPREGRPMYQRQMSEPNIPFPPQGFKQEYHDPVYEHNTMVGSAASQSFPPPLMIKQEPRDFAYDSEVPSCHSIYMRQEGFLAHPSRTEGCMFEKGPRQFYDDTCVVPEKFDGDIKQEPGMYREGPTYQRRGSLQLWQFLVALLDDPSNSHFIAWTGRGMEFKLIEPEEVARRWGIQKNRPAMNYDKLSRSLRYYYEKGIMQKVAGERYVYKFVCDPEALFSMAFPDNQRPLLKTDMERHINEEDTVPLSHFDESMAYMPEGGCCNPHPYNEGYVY
# ELF4, sequence (Q99607 whole entry): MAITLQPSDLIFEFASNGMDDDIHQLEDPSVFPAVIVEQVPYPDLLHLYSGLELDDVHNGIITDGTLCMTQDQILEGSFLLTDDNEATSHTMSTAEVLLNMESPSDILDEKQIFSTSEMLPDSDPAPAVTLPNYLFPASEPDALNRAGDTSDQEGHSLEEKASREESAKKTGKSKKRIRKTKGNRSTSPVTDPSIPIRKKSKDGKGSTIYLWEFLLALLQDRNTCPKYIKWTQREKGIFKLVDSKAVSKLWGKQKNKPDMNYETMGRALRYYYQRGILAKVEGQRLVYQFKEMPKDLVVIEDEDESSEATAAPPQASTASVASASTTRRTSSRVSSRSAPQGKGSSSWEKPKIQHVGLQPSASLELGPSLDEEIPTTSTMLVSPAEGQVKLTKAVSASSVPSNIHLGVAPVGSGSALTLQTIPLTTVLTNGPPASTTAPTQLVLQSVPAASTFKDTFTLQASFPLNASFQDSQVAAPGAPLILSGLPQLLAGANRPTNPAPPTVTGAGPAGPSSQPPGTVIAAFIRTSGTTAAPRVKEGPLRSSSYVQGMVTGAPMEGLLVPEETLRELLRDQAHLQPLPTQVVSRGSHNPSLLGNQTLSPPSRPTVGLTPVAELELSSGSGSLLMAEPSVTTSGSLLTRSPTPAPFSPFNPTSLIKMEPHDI
# CRX, sequence (O43186 whole entry): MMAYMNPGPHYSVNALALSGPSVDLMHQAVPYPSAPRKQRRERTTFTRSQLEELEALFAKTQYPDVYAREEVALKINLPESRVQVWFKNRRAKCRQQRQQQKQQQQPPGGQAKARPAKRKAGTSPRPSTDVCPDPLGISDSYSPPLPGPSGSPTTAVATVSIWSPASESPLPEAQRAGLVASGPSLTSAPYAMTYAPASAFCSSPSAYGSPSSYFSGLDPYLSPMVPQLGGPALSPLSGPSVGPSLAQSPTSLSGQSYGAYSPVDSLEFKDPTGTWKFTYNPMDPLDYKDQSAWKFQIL
sequence,measurement,setting,value
CCTATC,binding signal,FLI1,"1.27 fold enrichment (6-mer frequency, TF over GST control)"
same,binding signal,ELK1,"1.27 fold enrichment (6-mer frequency, TF over GST control)"
same,binding signal,GABPA,"1.13 fold enrichment (6-mer frequency, TF over GST control)"
same,binding signal,ERG,"1.15 fold enrichment (6-mer frequency, TF over GST control)"
same,binding signal,ELF1,"1.15 fold enrichment (6-mer frequency, TF over GST control)"
same,binding signal,EHF,"1.18 fold enrichment (6-mer frequency, TF over GST control)"
same,binding signal,SPI1,"1.14 fold enrichment (6-mer frequency, TF over GST control)"
same,binding signal,SPIB,"1.31 fold enrichment (6-mer frequency, TF over GST control)"
same,binding signal,ELK3,"1.45 fold enrichment (6-mer frequency, TF over GST control)"
same,binding signal,FEV,"1.16 fold enrichment (6-mer frequency, TF over GST control)"
same,binding signal,ETV5,"1.14 fold enrichment (6-mer frequency, TF over GST control)"
same,binding signal,HSF1,"1.06 fold enrichment (6-mer frequency, TF over GST control)"
same,binding signal,SPIC,"1.1 fold enrichment (6-mer frequency, TF over GST control)"
same,binding signal,ELF4,"1.16 fold enrichment (6-mer frequency, TF over GST control)"
same,binding signal,ELK4,"1.14 fold enrichment (6-mer frequency, TF over GST control)"
same,binding signal,ETV2,"1.08 fold enrichment (6-mer frequency, TF over GST control)"
same,binding signal,ELF3,"1.23 fold enrichment (6-mer frequency, TF over GST control)"
same,binding signal,CRX,"1.15 fold enrichment (6-mer frequency, TF over GST control)"
same,binding signal,ETV1,"1.16 fold enrichment (6-mer frequency, TF over GST control)"
